Results filed as inconclusive are left out. Active and inactive are the calls of the source. How the source made its calls, unless noted: active means hit-call score of the fitted dose curve at least 0.9, where 1 is the maximum; inactive means score below 0.9.
How the values were obtained:
[1] = ACEA_ER_80hr: ACEA Biosciences xCELLigence Real-Time Cell Analysis on Estrogen Receptor Agonism for Proliferation (AID 2282667; active means hit-call score of the fitted dose curve at least 0.9, where 1 is the maximum); details: T47D proliferation, impedance (xCELLigence), 80 h
Procedure, shortened: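 Cell-growth kinetics were measured by impedance in T47D cells treated continuously with compound (top 100 uM final, 1:4 steps, 8 points). Activity at 80 h was scored as signal gain over the DMSO baseline.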

[2] = ATG_CRE_CIS: Attagene CIS-FACTORIAL HepG2 Assay for human cAMP Responsive Element (CRE) binding protein 3 (AID 2282926); details: HepG2 CRE cis-reporter, Attagene multiplexed mRNA; actives raise or lower the signal
Procedure, shortened: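 Cells carrying cis-regulated reporter constructs respond through their own endogenous factors. After 24 h treatment, RNA is reverse-transcribed, amplified, labelled and sized by capillary electrophoresis; up- and down-regulation are both scored against vehicle.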

[3] = target: CCAAT/enhancer-binding protein beta (Homo sapiens) (UniProt P17676); assay: ATG_C_EBP_CIS: Attagene CIS-FACTORIAL HepG2 Assay for human CCAAT/Enhancer Binding Protein (C/EBP) beta (AID 2282927); details: HepG2 Attagene cis-factorial transcription factor reporter; actives raise or lower the signal
Procedure, shortened: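 Transiently transfected HepG2 (MRTU library, endogenous TF-driven promoters); 24 h dosing; total RNA → oligo(dT) RT → PCR → 6-FAM primer extension → HpaI digest → CE; fit bidirectionally vs DMSO.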

[4] = ATG_CMV_CIS: Attagene CIS-FACTORIAL HepG2 Assay for human CMV (Internal Marker) (AID 2282928); details: HepG2 CMV promoter reporter, transcription factor profiling; actives raise or lower the signal;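 further: endpoint acts as a background internal control marker rather than a target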
Procedure, shortened: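 Bidirectional fits against DMSO are applied to reporter mRNA, read by RT-PCR with capillary electrophoresis, from HepG2 cells exposed 24 h. The endpoint serves as an internal CMV background marker within the cis-factorial reporter panel.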

[5] = ATG_AP_1_CIS: Attagene CIS-FACTORIAL HepG2 Assay for human Activator Protein 1 (AP-1) (AID 2282931); details: HepG2 Attagene cis-factorial AP-1 reporter mRNA; actives raise or lower the signal
Procedure, shortened: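 Fluorescence of labelled PCR fragments separated by capillary electrophoresis gives reporter mRNA levels. HepG2 with transfected cis-regulated reporter units, 24 h exposure; DMSO serves as baseline for bidirectional curve fits.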

[6] = ATG_AP_2_CIS: Attagene CIS-FACTORIAL HepG2 Assay for human Activator Protein 2 (AP-2) (AID 2282932); details: HepG2 AP-2 cis-reporter, Attagene transcription factor profiling; actives raise or lower the signal
Procedure, shortened: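 Read-out: fluorescent reporter mRNA via RT-PCR and capillary electrophoresis, 24 h post-dose in transiently transfected HepG2. Endogenous factors drive cis-promoter reporters; gain or loss of signal fitted bidirectionally against DMSO.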

[7] = ATG_BRE_CIS: Attagene CIS-FACTORIAL HepG2 Assay for human Bone Morphogenetic Protein (BMP) Response Element (BRE) (AID 2282933); details: HepG2 BMP response element reporter, Attagene transcription factor profiling; actives raise or lower the signal
Procedure, shortened: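 Fluorescence-labelled reporter cDNA fragments, separated by capillary electrophoresis, gave the signal for this component of a 52-readout multiplex. HepG2 cells were transfected, exposed to chemicals for 24 h, and compared with DMSO using bidirectional fitting.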

[8] = target: Retinoic acid receptor alpha (Homo sapiens) (UniProt P10276); assay: ATG_DR5_RAR_CIS: Attagene CIS-FACTORIAL HepG2 Assay for human Retinoic Acid Receptor Alpha (RARE), DR5 submotif (AID 2282934); details: HepG2 Attagene cis-factorial RARE DR5 reporter, mRNA; actives raise or lower the signal
Procedure, shortened: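 Read-out: DR5-driven reporter transcript measured by RT-PCR, 6-FAM primer extension, HpaI digest and capillary electrophoresis. Human HepG2 liver cells carry transiently transfected cis-element reporter constructs; dosing lasts 24 h. Gain or loss of signal fitted against DMSO baseline.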

[9] = target: Transcription factor E2F1 (Homo sapiens) (UniProt Q01094); assay: ATG_E2F_CIS: Attagene CIS-FACTORIAL HepG2 Assay for human E2F Transcription Factor 1 (AID 2282935); details: HepG2 Attagene cis-reporter, E2F reporter RNA transcripts; actives raise or lower the signal
Procedure, shortened: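 Transient MRTU transfection of HepG2; 24 h compound exposure; RNA → oligo(dT) RT → PCR → FAM label → HpaI cut → CE fluorescence. Gain/loss of signal fit against DMSO.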

[10] = ATG_E_Box_CIS: Attagene CIS-FACTORIAL HepG2 Assay for human Enhancer Box (E-box) (AID 2282936); details: HepG2 E-box cis-reporter transcription, actives raise or lower the signal
Procedure, shortened: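 Transiently transfected HepG2, endogenous TF-driven reporters, 24 h dosing. Readout: RT-PCR plus capillary electrophoresis of fluorescent reporter fragments. Gain or loss of signal fitted bidirectionally against DMSO baseline.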

[11] = ATG_M_61_CIS: Attagene CIS-FACTORIAL HepG2 Assay for M61 Transcription Factor (Internal Marker) (AID 2282937); details: HepG2 Attagene CIS-FACTORIAL M61 internal marker reporter; actives raise or lower the signal
Procedure, shortened: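 This endpoint serves as an internal background control within a multiplexed HepG2 cis-reporter panel. Cells are exposed for 24 h; reporter mRNA is amplified, fluorescently labelled and sized by capillary electrophoresis, with DMSO as negative control.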

[12] = ATG_EGR_CIS: Attagene CIS-FACTORIAL HepG2 Assay for human Early Growth Response 1 (EGR1) (AID 2282938); details: HepG2 Attagene CIS-FACTORIAL EGR reporter mRNA; actives raise or lower the signal
Procedure, shortened: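 HepG2, transient MRTU transfection (cis promoters), 24 h compound. RNA → RT (oligo-dT) → PCR → 6-FAM labelling → HpaI cut → CE fluorescence. Bidirectional fit, DMSO baseline.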

[13] = ATG_M_19_CIS: Attagene CIS-FACTORIAL HepG2 Assay for M19 Transcription Factor (Internal Marker) (AID 2282939); details: HepG2 Attagene CIS-FACTORIAL M19 internal marker reporter; actives raise or lower the signal
Procedure, shortened: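 HepG2, MRTU transient transfection, 24 h dosing. Total RNA → RT-PCR → 6-FAM primer extension → HpaI digest → CE fluorescence. Bidirectional curve fit, DMSO negative control.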

[14] = ATG_ERE_CIS: Attagene CIS-FACTORIAL HepG2 Assay for Estrogen Response Element (ERE) (AID 2282940); details: HepG2 ERE cis-reporter, Attagene RNA transcript; actives raise or lower the signal
Procedure, shortened: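 After a 24 h chemical treatment, RNA from reporter-transfected HepG2 cells is reverse-transcribed, PCR-amplified and fluorescently labelled. Fragments separated by capillary electrophoresis give reporter signal; DMSO serves as negative control.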

[15] = ATG_Ets_CIS: Attagene CIS-FACTORIAL HepG2 Assay for human Erythroblast Transformation Specific (ETS) (AID 2282941); details: HepG2 ETS cis-reporter transcription, actives raise or lower the signal
Procedure, shortened: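 Endogenous transcription factor activity read as reporter mRNA via RT-PCR and capillary electrophoresis, with gain or loss fitted bidirectionally against DMSO. Human HepG2 liver cells, transiently transfected CIS reporter constructs, 24 h exposure.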

[16] = target: Hepatocyte nuclear factor 3-beta (Homo sapiens) (UniProt Q9Y261); assay: ATG_FoxA2_CIS: Attagene CIS-FACTORIAL HepG2 Assay for human Forkhead box A2 (FOXA2) (AID 2282942); details: HepG2 cis-reporter transcription factor activity, 24 h; actives raise or lower the signal
Procedure, shortened: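 Cells: HepG2, transient multiplex reporter transfection. Exposure 24 h. Detection: reporter-specific RT-PCR, fluorescent labelling, restriction digest, capillary electrophoresis. Analysis: bidirectional curve fit, DMSO as negative control.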

[17] = ATG_FoxO_CIS: Attagene CIS-FACTORIAL HepG2 Assay for human Forkhead box O (FoxO) (AID 2282943); details: HepG2 Attagene cis-reporter, FoxO element, mRNA; actives raise or lower the signal
Procedure, shortened: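 Read-out: fluorescence of 6-FAM-labelled reporter cDNA fragments resolved by capillary electrophoresis. Transiently transfected HepG2 cells were dosed for 24 h; activity fitted in both directions relative to DMSO controls.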

[18] = ATG_GATA_CIS: Attagene CIS-FACTORIAL HepG2 Assay for human GATA Binding Protein (AID 2282944); details: HepG2 GATA cis-element reporter, Attagene multiplex mRNA; actives raise or lower the signal
Procedure, shortened: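 Cells: HepG2, transiently transfected with cis-regulated reporter transcription units. Exposure: 24 h. Detection: RT-PCR plus capillary electrophoresis of FAM-labeled fragments. Analysis: bidirectional, DMSO as baseline.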

[19] = target: Aryl hydrocarbon receptor (Homo sapiens) (UniProt P35869); assay: ATG_Ahr_CIS: Attagene CIS-FACTORIAL HepG2 Assay for human Aryl Hydrocarbon Receptor (Ahr) (AID 2282930); details: HepG2 AhR cis-factorial reporter transcription; actives raise or lower the signal
Procedure, shortened: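 Read-out: reporter mRNA quantified by RT-PCR with fluorescent primer extension and capillary electrophoresis. Human HepG2 liver cells carried transfected cis-promoter reporter units and were exposed to chemical for 24 h; gain or loss fitted relative to DMSO.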

Measured: AC50

Chain of Hepatocyte nuclear factor 3-beta (Homo sapiens) (Q9Y261 whole entry, looked up): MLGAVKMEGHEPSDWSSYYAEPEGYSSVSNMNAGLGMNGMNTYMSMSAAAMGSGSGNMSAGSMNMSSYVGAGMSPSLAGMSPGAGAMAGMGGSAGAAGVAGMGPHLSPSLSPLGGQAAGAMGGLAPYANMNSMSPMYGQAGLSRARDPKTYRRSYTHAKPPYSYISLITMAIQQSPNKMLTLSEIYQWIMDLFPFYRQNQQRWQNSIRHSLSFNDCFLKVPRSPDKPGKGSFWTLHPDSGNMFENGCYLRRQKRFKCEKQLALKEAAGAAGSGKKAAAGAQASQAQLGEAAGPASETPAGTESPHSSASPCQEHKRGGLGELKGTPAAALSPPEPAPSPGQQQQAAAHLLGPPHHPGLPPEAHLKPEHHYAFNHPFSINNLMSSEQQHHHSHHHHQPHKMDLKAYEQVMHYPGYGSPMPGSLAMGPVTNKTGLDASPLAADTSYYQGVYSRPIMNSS
Chain of Retinoic acid receptor alpha (Homo sapiens) (P10276 whole entry, looked up): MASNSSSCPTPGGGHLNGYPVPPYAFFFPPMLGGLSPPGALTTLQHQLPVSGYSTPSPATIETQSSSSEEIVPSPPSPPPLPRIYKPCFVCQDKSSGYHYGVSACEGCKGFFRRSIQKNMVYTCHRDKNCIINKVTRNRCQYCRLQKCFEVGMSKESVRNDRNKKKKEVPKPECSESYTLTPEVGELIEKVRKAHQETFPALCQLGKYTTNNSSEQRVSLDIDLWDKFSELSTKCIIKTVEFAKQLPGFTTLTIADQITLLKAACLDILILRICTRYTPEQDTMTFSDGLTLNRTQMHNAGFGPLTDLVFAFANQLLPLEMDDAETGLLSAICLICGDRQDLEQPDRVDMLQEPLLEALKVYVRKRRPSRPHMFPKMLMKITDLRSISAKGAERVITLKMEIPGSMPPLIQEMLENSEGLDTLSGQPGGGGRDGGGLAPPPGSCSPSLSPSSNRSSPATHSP
Chain of Aryl hydrocarbon receptor (Homo sapiens) (P35869 whole entry, looked up): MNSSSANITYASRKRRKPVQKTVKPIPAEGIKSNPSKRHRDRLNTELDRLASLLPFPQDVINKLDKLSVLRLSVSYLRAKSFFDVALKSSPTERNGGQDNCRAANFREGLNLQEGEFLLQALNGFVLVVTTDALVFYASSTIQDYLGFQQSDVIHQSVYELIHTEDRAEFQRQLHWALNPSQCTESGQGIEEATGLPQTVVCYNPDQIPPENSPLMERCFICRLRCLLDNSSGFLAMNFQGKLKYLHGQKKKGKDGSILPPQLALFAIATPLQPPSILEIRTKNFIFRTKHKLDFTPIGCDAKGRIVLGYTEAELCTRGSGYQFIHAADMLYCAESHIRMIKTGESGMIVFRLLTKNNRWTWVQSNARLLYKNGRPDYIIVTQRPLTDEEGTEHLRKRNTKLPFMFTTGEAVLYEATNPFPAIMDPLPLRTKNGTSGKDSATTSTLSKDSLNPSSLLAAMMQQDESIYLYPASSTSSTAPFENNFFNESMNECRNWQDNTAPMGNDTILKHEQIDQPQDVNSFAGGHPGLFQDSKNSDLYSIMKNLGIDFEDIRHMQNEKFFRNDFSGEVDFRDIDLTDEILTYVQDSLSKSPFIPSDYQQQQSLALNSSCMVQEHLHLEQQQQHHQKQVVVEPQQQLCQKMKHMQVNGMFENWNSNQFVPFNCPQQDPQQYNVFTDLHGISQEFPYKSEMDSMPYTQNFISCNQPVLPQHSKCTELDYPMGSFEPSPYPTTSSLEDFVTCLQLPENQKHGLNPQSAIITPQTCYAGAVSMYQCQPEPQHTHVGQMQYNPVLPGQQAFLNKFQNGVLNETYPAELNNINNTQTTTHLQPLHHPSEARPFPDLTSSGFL
Chain of CCAAT/enhancer-binding protein beta (Homo sapiens) (P17676 whole entry, looked up): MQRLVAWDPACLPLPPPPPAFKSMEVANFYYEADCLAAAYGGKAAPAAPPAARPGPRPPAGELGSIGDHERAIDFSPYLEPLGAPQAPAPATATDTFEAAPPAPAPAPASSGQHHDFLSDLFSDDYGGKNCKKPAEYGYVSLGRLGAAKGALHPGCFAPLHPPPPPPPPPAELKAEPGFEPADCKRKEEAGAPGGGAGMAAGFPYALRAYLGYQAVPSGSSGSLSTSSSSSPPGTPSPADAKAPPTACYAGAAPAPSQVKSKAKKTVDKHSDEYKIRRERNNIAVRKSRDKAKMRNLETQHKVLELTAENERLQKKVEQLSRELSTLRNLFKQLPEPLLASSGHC
Chain of Transcription factor E2F1 (Homo sapiens) (Q01094 whole entry, looked up): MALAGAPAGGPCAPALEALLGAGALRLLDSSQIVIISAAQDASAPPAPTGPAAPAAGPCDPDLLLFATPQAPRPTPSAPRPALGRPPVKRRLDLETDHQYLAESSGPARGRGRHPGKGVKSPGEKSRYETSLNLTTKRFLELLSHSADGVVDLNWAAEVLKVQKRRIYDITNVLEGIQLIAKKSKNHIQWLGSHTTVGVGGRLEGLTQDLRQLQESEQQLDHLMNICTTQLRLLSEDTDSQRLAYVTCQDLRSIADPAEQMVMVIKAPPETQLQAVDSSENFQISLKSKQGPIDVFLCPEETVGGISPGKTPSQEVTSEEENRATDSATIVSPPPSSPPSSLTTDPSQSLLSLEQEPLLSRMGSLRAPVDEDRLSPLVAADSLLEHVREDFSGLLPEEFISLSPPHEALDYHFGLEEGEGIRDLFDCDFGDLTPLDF

OC(O)C(F)(F)C(F)(F)F
inactive: [1] | [2] | [3] | [6] | [7] | [8] | [9] | [10] | [11] | [12] | [13] | [14] | [15] | [16] | [17] | [18]
active: [4] 117 µM | [5] 96 µM

CC(=O)CCC(C)C
inactive: [1] | [2] | [3] | [4] | [5] | [6] | [7] | [8] | [9] | [10] | [11] | [12] | [13] | [14] | [15] | [17] | [18]

CCCCCCCCCc1ccc(OCCO)cc1
active: [1] 0.278 µM | [2] 22.8 µM | [3] 4.25 µM | [4] 13.3 µM | [5] 2.26 µM | [6] 23.2 µM | [7] 7.68 µM | [10] 23.1 µM | [13] 25.2 µM | [15] 22.9 µM | [16] 21.9 µM | [17] 13.3 µM
inactive: [19] | [8] | [9] | [11] | [12] | [14] | [18]

O=S(=O)(O)c1ccc(Cl)cc1
inactive: [1] | [2] | [3] | [4] | [19] | [5] | [6] | [7] | [8] | [9] | [10] | [11] | [12] | [13] | [14] | [15] | [16] | [17] | [18]

CC(C)(C)c1cc(CCC(=O)OCC(COC(=O)CCc2cc(C(C)(C)C)c(O)c(C(C)(C)C)c2)(COC(=O)CCc2cc(C(C)(C)C)c(O)c(C(C)(C)C)c2)COC(=O)CCc2cc(C(C)(C)C)c(O)c(C(C)(C)C)c2)cc(C(C)(C)C)c1O
inactive: [2] | [3] | [4] | [19] | [5] | [6] | [7] | [8] | [9] | [10] | [11] | [12] | [13] | [15] | [16] | [17] | [18]
active: [1] 0.173 µM

CC(C)(C)c1cc(CCC(=O)NCCCCCCNC(=O)CCc2cc(C(C)(C)C)c(O)c(C(C)(C)C)c2)cc(C(C)(C)C)c1O
active: [1] 50 µM
inactive: [2] | [3] | [4] | [5] | [6] | [7] | [8] | [9] | [10] | [11] | [12] | [13] | [14] | [15] | [16] | [17] | [18]

NCC(F)(F)C(F)(F)C(F)(F)C(F)(F)C(F)(F)C(F)(F)C(F)(F)C(F)(F)F
inactive: [1] | [2] | [3] | [4] | [19] | [5] | [6] | [7] | [8] | [9] | [10] | [11] | [12] | [13] | [14] | [15] | [16] | [17] | [18]

Source: PubChem BioAssay (EPA / NIEHS)
